CYP2C9 inh – blockers of cytochrome P450 2C9 activity – biochemical, luminescence, ADME assay, primary screen | P11712 | CYP2C9 Supersomes, luciferin-H conversion | inhibition, % at 5 µM | 20% of 96,000 active | AID 777, 2007;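 active = blocking of liver enzyme CYP2C9 beyond about 50% at 5 µM, limit read from the data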
EphB4 antag – EphB4-ephrin-B2 interaction antagonists, primary screen, biochemical, TNYL-RAW peptide probe, fluorescence polarization. EphB4 LBD / TNYL-RAW-Alexa532 peptide. inhibition, % at 7 µM. 0.15% of 97,000 active. Ephrin type-B receptor 4 (Homo sapiens), P54760;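 active = inhibition above the screen-wide mean inhibition plus 3 SD, cut at about 15% in these data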
CYP2C19 activ – human CYP2C19 activators, primary screen, biochemical, luminescence. recombinant CYP2C19, luciferin-H EGE luminescence; stronger effect = higher value; 0 = fully inhibited enzyme, 1 = untreated enzyme. Cytochrome P450 2C19 (Homo sapiens), P33261. activation factor at 5 µM. AID 1025, 2008. 96,000 tested, under 10 active;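 active = activation factor of at least 2 at 5 µM in the primary screen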
Target sequence (P33261 whole entry, looked up): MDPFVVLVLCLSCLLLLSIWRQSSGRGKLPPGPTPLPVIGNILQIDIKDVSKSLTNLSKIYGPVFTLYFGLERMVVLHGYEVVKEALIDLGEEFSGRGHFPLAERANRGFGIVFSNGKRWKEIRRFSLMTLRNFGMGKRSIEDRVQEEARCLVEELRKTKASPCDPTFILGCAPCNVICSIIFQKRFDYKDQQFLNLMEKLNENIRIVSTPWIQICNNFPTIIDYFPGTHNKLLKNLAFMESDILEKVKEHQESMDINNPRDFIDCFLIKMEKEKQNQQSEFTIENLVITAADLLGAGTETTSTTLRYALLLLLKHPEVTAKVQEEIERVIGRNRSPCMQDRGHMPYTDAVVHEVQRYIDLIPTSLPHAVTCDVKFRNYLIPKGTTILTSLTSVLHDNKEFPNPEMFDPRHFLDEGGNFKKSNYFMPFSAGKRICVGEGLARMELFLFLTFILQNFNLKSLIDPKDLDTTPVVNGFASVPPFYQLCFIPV
CYP2C19 inh – blockers of cytochrome P450 2C19 activity – biochemical, luminescence, ADME assay, primary screen. P33261. CYP2C19 Supersomes, luciferin-H EGE luminescence, 30 min. inhibition, % at 5 µM. 21% of 96,000 active;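 active = CYP2C19 inhibition above a set limit at 5 µM in the primary screen, cut at about 50% in these data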
CYP2C9 act – human CYP2C9 activators, primary screen, biochemical, luminescence | Cytochrome P450 2C9 (Homo sapiens), P11712 | activation factor at 5 µM | AID 1024, 2008 | 1.4% of 96,000 active | recombinant CYP2C9, luciferin-H conversion; stronger effect = higher value; factor 1 = untreated enzyme, 0 = blocked;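 active = activation factor of 2 or more for CYP2C9 at a 5 µM dose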
Hits are given with their value; – = inactive; · = not tested or not shown. Hits are enriched below; roughly 27% of the tested compounds scored in any of these assays.

SMILES	CYP2C9 inh	EphB4 antag	CYP2C19 activ	CYP2C19 inh	CYP2C9 act
CC(NC(=O)c1cccs1)C(=O)NC1=NCCS1 (stereo unspecified)	–	–	–	–	–
Cc1cc(C)n(-c2nnc(C)n2/N=C/c2ccco2)n1	–	–	–	–	–
COc1ccc2ccccc2c1C1CC(=O)N2CN(Cc3ccco3)CSC2=C1C#N (stereo unspecified)	86	–	–	55	–
O=C(N/N=C\c1cn(-c2ccccc2)nc1-c1ccccc1)c1ccc(Br)o1	57	–	–	–	–
CC(=O)c1cn(CC(=O)NCc2cccnc2)c2ccccc12	83.3	–	–	77.3	–
CC(C)CNC(=O)c1ccccc1NC(=O)CN(c1ccc2c(c1)OCCO2)S(C)(=O)=O	92.7	–	–	–	–
CN1CCN(C(=O)C2CC(c3c(F)cccc3Cl)=NO2)CC1 (stereo unspecified)	–	–	–	–	2.8
COC(=O)COc1ccc(S(=O)(=O)Nc2ccc(C(N)=O)cc2)cc1	–	–	–	–	–
O=C(CCN1CCN(c2ccccc2)CC1)Nc1nccs1	–	–	–	–	–
CCCC(=O)N(C)c1nnc(-c2ccc(OC)cc2)s1	–	–	–	–	–
O=C(NCc1ccco1)c1ccc2c(c1)N(Cc1ccccc1)C(=O)CS2	78	–	–	–	–
O=C(NCCOC(=O)C1COc2ccccc2O1)C1COc2ccccc2O1 (stereo unspecified)	69.4	–	–	88.4	–
N#CC1=C(Nc2ccc(Br)cc2)CCC1	–	–	–	–	–
O=C(CCCN1C(=O)c2ccccc2C1=O)Nc1nccs1	–	–	–	–	–
COc1ccc(Cl)cc1NC(=O)CN(C(=O)c1ccco1)C1CCCCC1	–	–	–	–	–
O=C(CC1Oc2ccccc2NC1=O)NCc1ccccc1 (stereo unspecified)	–	–	–	65.8	2
CCOC(=O)n1c(=O)oc2cc(S(=O)(=O)N3CCCCC3)ccc21	·	–	·	·	·
O=S(=O)(c1cccc2cccnc12)N1CCc2ccccc21	–	–	–	–	–
CCC(OC(=O)CCc1nc2ccccc2[nH]c1=O)C(=O)c1ccccc1 (stereo unspecified)	79.1	–	–	99.2	–
O=C(c1ccccc1)N1CCN(C(=O)N2CCOCC2)CC1	–	–	–	–	–
COCCNC(=O)CSc1nc2cc(OC)c(OC)cc2c(=O)n1Cc1ccc(OC)cc1	–	–	–	–	–
Cc1ccc(Cn2nnnc2CN2CCC(O)(c3ccc(F)cc3)CC2)cc1	–	–	–	–	–
O=C(Nc1ccccc1N1CCOCC1)c1ccc(Br)o1	–	–	–	–	–
CCOc1ccc(NC(=O)C(C)O)c(NS(=O)(=O)c2ccc(CCNC(C)=O)cc2)c1 (stereo unspecified)	–	–	–	–	–
N=c1c2c(ncn1CCN1CCOCC1)Oc1ccc3ccccc3c1C2c1ccccc1 (stereo unspecified)	–	–	–	–	–
SMILES	CYP2C9 inh	EphB4 antag	CYP2C19 activ	CYP2C19 inh	CYP2C9 act
Cn1c(=O)c(-c2ccccc2)nn2c3ccccc3nc12	73.7	–	–	61.8	–
Cc1cccc(N2CCN(C(=O)C34CC5CC(CC(C5)C3)C4)CC2)c1C	–	–	–	–	–
CCN(CC)Cc1c(-c2ccccc2)[nH]c2ccc(C)cc2c1=O	–	–	–	–	–
COC(=O)c1cccc(NC(=O)CSc2nc3cccnc3n2C)c1	58.6	–	–	68.0	–
COC(=O)C1=CN(C)C=C(C(=O)OC)C1c1ccccc1Cl	·	–	·	·	·
CCOC(=O)c1cc(=O)cc(C(=O)OCC)o1	–	–	–	–	–
CCOC(=O)c1c(CN2CCCCC2)n(C)c2cc(Br)c(O)cc12	–	–	–	71.0	–
COC(=O)CSC1=C(C#N)C(c2ccc3c(c2)OCO3)C2=C(CCCC2=O)N1 (stereo unspecified)	86	–	–	74	–
COCCCNC(=O)c1ccccc1NS(=O)(=O)c1ccc(C)cc1	–	–	–	74	–
O=C(Cc1cccs1)NCc1cccs1	–	–	–	–	–
Cc1nn(C(C)(C)C)c(OC(=O)c2cccs2)c1S(=O)(=O)c1ccccc1	87	–	–	–	–
C=CCn1c(N)c(C(=O)OC(C)CC)c2nc3ccccc3nc21 (stereo unspecified)	83	–	–	56	–
CCOc1c(OC)cccc1C1CC(=O)Nc2cc3c(cc21)OCCO3 (stereo unspecified)	69.7	·	–	93.9	–
COCCCNC(=O)c1cccs1	–	–	–	–	–
C/C(=C\c1ccco1)C1C(C#N)=C(N)OC2=C1C(=O)CC(C)(C)C2 (stereo unspecified)	90.8	–	–	92.9	–
Cn1cc(Br)cc2nc(C(F)(F)F)nc1-2	–	–	–	–	–
COc1cc(Cl)ccc1NC(=O)COc1ccccc1C(=O)N1CCN(c2ccc(O)cc2)CC1	82	–	–	79	–
CCOC(=O)c1[nH]nc(-c2cc(CC)c(O)cc2O)c1-c1cscn1	–	–	–	–	–
COc1ccc(NC(=O)Nc2ccc(N3CCCC3=O)cc2)cc1OC	–	·	–	–	–
CCOC(=O)N1CCN(C(=O)C(c2ccccc2)c2ccccc2)CC1	–	–	–	–	–
COc1ccc(NC(=O)CSc2nc3c(c(=O)n2-c2ccc(F)cc2)SCC3)cc1	62.4	–	–	–	–
O=C(Cc1sc(-c2ccccc2Cl)nc1-c1ccccc1)Nc1ccc(F)cc1	72.7	–	–	–	–
Cc1cccc2cc(CN(CC3CCCO3)C(=O)c3ccco3)c(=O)[nH]c12 (stereo unspecified)	–	–	–	–	–
CCOc1ccc(-c2cc(CCCC(=O)NCCc3ccccc3)no2)cc1	50	–	–	–	–
O=C(OC1CCN(c2ncc(C(F)(F)F)cc2Cl)CC1)c1ccccc1	–	–	–	–	–
Cc1nnc(NC(=O)NC(C)N2C(=O)C3C4C=CC(C4)C3C2=O)s1 (stereo unspecified)	–	–	–	–	–
O=c1[nH]c2ccccc2n1Cc1ccccc1	–	–	–	–	–
CCN(CC)C(=O)CN(c1ccc(F)c(Cl)c1)S(C)(=O)=O	–	–	–	–	–
CCn1c(=O)c2cc(S(=O)(=O)NC3CCCCC3)ccc2n(CC)c1=O	53	–	–	–	–
Cc1nn(-c2ccccc2)c(Cl)c1C(=O)OC(C)C(=O)Nc1ccc2c(c1)OCO2 (stereo unspecified)	79	–	–	85	–
